# Columns and labels:
# Assay in all cases: DAPPL (digital affinity profiling via proximity ligation, sequencing); 10 mM Tris-HCl pH 7.5, 50 mM NaCl, 1 mM DTT, 4% glycerol, room temperature, 30 min; GST-TFs on glutathione beads, 16-mer random dsDNA library, 0.1% formaldehyde crosslink after washing; high values mean tight binding
# Conditions in all cases: protein: recombinant; tags: N-terminal GST; dsDNA, one strand shown
# [1] = molecular target: T1, GABPA (Homo sapiens, UniProt Q06546 1-454)
# T1 sequence: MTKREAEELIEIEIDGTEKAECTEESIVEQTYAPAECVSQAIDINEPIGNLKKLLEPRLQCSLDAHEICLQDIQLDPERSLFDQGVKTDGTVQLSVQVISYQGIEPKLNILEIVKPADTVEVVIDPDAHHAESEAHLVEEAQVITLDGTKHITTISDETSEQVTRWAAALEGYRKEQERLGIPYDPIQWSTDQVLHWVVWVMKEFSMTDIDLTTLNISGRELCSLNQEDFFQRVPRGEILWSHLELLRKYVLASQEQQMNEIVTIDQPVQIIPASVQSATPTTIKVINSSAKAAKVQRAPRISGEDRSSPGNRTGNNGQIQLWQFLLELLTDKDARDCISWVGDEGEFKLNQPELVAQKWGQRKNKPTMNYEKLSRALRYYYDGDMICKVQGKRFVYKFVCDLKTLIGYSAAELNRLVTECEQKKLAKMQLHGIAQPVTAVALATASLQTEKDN
# Outline: (§1)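 Yeast served to express human transcription factors as GST fusions, which were then captured on glutathione beads and labelled with DNA barcodes. Pooled with a tag-only sample, they were incubated with 200 nmole of a 16-mer random double-stranded DNA library for 30 min at room temperature in Tris/NaCl/DTT/glycerol buffer, washed, crosslinked with 0.1% formaldehyde, ligated by proximity, amplified by PCR and sequenced. Dividing each hexamer's read frequency for a factor by its frequency for the tag-only sample gives the binding signal.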
# [2] = molecular target: T2, ELK3 (Homo sapiens, UniProt P41970 1-407)
# T2 sequence: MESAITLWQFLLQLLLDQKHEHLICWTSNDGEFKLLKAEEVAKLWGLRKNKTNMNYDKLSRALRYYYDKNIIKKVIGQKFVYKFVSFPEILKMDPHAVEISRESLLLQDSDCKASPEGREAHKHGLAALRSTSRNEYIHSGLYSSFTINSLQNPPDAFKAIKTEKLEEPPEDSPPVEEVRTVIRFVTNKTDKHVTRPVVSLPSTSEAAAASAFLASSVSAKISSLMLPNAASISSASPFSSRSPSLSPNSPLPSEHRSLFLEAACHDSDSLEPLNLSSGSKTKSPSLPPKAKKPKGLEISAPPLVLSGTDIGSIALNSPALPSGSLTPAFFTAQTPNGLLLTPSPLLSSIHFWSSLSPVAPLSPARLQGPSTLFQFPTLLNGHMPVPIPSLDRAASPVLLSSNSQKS
# Outline: as §1
# [3] = molecular target: T3, ELK4 (Homo sapiens, UniProt P28324-2 1-405)
# T3 sequence: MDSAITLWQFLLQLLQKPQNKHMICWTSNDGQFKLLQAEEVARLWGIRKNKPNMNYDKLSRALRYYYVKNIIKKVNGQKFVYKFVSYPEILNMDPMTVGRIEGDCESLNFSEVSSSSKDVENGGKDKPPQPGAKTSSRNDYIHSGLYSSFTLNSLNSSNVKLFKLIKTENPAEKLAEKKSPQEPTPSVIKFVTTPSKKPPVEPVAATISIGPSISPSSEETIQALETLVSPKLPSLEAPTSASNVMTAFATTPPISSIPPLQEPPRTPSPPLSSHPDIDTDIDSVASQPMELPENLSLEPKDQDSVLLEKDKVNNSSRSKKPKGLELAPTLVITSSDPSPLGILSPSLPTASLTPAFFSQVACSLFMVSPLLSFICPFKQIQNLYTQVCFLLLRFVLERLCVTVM
# Outline: as §1
# [4] = molecular target: T4, ETV2 (Homo sapiens, UniProt O00321 1-342)
# T4 sequence: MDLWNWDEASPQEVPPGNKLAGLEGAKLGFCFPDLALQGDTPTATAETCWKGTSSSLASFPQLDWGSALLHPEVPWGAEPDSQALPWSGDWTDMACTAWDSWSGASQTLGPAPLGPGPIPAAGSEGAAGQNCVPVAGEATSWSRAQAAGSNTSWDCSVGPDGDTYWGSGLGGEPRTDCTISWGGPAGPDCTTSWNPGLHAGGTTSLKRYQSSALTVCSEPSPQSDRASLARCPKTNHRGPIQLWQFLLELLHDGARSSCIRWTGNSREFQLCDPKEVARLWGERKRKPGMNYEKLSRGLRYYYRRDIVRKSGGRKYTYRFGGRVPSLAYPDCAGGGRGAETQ
# Outline: as §1
# [5] = molecular target: T5, ELF3 (Homo sapiens, UniProt P78545 1-371)
# T5 sequence: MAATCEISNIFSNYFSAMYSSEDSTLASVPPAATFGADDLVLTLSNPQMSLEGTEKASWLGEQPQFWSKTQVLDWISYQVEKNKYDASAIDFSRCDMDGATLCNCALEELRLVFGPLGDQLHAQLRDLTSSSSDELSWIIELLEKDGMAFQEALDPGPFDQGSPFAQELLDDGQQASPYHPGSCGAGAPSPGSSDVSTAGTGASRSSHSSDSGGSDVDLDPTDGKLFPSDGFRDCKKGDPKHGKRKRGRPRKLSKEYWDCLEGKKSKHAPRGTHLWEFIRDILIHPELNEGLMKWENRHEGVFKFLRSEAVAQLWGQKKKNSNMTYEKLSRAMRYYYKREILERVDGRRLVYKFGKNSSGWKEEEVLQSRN
# Outline: as §1
# [6] = molecular target: T6, ETV7 (Homo sapiens, UniProt Q9Y603 1-341)
# T6 sequence: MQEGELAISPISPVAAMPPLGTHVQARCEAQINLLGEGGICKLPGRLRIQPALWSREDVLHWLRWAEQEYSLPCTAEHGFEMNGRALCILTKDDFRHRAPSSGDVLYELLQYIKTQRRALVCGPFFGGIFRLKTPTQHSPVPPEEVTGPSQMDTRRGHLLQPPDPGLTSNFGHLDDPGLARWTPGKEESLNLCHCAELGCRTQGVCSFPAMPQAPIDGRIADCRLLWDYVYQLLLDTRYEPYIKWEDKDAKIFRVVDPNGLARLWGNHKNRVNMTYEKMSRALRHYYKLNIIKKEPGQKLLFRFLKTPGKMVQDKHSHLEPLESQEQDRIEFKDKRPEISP
# Outline: as §1
# [7] = molecular target: T7, ETV3 (Homo sapiens, UniProt P41162-2 1-143)
# T7 sequence: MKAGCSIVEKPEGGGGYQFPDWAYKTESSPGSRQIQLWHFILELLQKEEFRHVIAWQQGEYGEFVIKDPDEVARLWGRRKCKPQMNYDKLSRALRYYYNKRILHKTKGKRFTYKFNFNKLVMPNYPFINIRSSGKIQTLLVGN
# Outline: as §1
# [8] = molecular target: SPI1 (Homo sapiens, UniProt P17947 1-270)
# Outline: as §1
# [9] = molecular target: SPIB (Homo sapiens, UniProt Q01892 1-262)
# Sequence of SPIB (Q01892 whole entry): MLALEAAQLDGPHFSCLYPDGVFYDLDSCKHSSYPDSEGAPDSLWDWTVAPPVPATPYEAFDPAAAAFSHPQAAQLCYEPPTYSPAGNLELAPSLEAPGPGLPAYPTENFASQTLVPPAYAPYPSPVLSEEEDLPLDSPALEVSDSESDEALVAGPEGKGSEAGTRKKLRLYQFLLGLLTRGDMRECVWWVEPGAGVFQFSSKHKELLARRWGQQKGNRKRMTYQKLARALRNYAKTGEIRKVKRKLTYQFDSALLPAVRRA
# Outline: as §1
# [10] = molecular target: T8, SPDEF (Homo sapiens, UniProt O95238 1-335)
# T8 sequence: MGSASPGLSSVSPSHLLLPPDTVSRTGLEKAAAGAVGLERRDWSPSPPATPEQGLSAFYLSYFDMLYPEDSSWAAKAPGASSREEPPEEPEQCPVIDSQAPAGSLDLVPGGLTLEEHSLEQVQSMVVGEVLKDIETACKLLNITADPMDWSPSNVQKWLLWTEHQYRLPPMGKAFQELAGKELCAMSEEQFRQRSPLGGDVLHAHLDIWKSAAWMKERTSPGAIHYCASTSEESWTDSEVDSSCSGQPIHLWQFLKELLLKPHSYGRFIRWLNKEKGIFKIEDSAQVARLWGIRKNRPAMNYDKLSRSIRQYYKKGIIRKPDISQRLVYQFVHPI
# Outline: as §1
# [11] = molecular target: T9, ERG (Homo sapiens, UniProt P11308 1-479)
# T9 sequence: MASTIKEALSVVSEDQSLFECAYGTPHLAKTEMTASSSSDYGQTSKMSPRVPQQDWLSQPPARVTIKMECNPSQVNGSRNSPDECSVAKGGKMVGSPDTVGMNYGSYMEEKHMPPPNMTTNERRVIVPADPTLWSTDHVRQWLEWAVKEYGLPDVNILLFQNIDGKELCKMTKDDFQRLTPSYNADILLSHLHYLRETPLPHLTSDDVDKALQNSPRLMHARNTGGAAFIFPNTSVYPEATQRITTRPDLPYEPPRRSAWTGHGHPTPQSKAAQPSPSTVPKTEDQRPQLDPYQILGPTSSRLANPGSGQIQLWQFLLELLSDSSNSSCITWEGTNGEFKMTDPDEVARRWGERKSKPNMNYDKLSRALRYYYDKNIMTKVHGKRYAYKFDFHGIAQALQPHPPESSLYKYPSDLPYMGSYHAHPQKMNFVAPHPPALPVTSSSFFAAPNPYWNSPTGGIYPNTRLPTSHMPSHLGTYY
# Outline: as §1
# [12] = molecular target: T10, ETV3L (Homo sapiens, UniProt Q6ZN32 1-361)
# T10 sequence: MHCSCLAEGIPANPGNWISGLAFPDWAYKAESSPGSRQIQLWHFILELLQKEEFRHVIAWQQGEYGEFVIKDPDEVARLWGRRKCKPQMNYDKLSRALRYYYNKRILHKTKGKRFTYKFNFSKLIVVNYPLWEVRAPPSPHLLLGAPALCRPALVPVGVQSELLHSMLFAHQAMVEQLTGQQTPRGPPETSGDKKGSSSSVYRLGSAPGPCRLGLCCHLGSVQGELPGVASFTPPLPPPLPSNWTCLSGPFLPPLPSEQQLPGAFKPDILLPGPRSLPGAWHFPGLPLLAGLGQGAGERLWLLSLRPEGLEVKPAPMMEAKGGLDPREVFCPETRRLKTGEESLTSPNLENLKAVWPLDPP
# Outline: as §1
# [13] = molecular target: T11, ETS2 (Homo sapiens, UniProt P15036 1-469)
# T11 sequence: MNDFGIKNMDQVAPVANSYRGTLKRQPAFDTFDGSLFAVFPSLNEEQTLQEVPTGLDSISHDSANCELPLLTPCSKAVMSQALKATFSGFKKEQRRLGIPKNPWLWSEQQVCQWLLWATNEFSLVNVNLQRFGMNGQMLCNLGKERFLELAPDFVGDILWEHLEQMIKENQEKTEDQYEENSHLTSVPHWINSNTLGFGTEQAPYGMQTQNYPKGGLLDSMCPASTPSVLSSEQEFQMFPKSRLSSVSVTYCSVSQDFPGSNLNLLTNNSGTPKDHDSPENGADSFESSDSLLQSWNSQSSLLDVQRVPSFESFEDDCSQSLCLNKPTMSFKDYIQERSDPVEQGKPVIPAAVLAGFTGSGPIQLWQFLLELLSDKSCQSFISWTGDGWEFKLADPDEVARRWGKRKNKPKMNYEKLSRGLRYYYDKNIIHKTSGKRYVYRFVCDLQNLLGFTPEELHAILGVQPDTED
# Outline: as §1
# [14] = molecular target: T12, FEV (Homo sapiens, UniProt Q99581 1-238)
# T12 sequence: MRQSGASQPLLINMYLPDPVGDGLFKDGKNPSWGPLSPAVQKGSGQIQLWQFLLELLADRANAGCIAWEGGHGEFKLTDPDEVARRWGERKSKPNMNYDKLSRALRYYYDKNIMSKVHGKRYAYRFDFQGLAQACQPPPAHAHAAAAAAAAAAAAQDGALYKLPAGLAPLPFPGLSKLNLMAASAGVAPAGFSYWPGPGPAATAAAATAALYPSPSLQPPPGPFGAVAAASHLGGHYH
# Outline: as §1
sequence,measurement,setting,value
CAAGCC,binding signal,[1],"1.03 fold enrichment (6-mer frequency, TF over GST control)"
same,binding signal,[2],"1.06 fold enrichment (6-mer frequency, TF over GST control)"
same,binding signal,[3],"1.07 fold enrichment (6-mer frequency, TF over GST control)"
same,binding signal,[4],"1.06 fold enrichment (6-mer frequency, TF over GST control)"
same,binding signal,[5],"1.12 fold enrichment (6-mer frequency, TF over GST control)"
same,binding signal,[6],"1.02 fold enrichment (6-mer frequency, TF over GST control)"
same,binding signal,[7],"1.02 fold enrichment (6-mer frequency, TF over GST control)"
GTGGTA,binding signal,[8],"1.02 fold enrichment (6-mer frequency, TF over GST control)"
same,binding signal,[9],"1 fold enrichment (6-mer frequency, TF over GST control)"
same,binding signal,[3],"1.02 fold enrichment (6-mer frequency, TF over GST control)"
GTGTTG,binding signal,[3],"1.06 fold enrichment (6-mer frequency, TF over GST control)"
same,binding signal,[10],"1.01 fold enrichment (6-mer frequency, TF over GST control)"
ACGCGT,binding signal,[11],"1 fold enrichment (6-mer frequency, TF over GST control)"
same,binding signal,[9],"1.04 fold enrichment (6-mer frequency, TF over GST control)"
same,binding signal,[3],"1.1 fold enrichment (6-mer frequency, TF over GST control)"
same,binding signal,[12],"1.02 fold enrichment (6-mer frequency, TF over GST control)"
same,binding signal,[13],"1.01 fold enrichment (6-mer frequency, TF over GST control)"
TGGGAC,binding signal,[14],"1 fold enrichment (6-mer frequency, TF over GST control)"
same,binding signal,[3],"1.03 fold enrichment (6-mer frequency, TF over GST control)"
same,binding signal,[4],"1.14 fold enrichment (6-mer frequency, TF over GST control)"
